In PubChem BioAssay:
The source made the active and inactive calls.

Key:
[1] = anti-His antibody binders, primary screen, artefact control for SMM control protein annotation, biochemical, small-molecule microarray, 635 nm fluorescence (AID 1128); settings: anti-His Alexa647 antibody binding, higher = more signal;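 note: score merges feature fluorescence with signal-to-noise for each printed compound spot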
[2] = system: Human papillomavirus type 1a E7 protein (residues 1-88); test: HPV1a E7 small-molecule binders, primary screen, biochemical, small-molecule microarray, residues 1-88, 635 nm (AID 1129); settings: small-molecule microarray binding, fluorescence 635 nm; higher = more signal
[3] = biological target: Focal adhesion kinase 1 (Homo sapiens) (UniProt Q05397); test: small-molecule microarray binders of FAK, primary screen, biochemical, 635/667 nm fluorescence, BSA, DTT (AID 1130); settings: PTK2 binding, 635 nm fluorescence, higher = more signal;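 note: composite of spot emission at 667 nm and signal to noise over triplicate slides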
[4] = system: Fibrinogen (Alexa647-labelled); test: fibrinogen binders on compound microarrays, profiling panel, artefact control for SMM control-protein annotation, biochemical, small-molecule microarray, 635/667 nm fluorescence (AID 1131); settings: fibrinogen-A647 binding fluorescence, higher = more signal;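 note: z-score merges 667 nm fluorescence with per-spot signal-to-noise over triplicate slides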
[5] = biological target: Follistatin (Homo sapiens) (UniProt P19883); test: follistatin binders on small-molecule microarrays, primary screen, biochemical, small-molecule microarray, 635/667 nm fluorescence (AID 1132); settings: FST binding, 635 nm fluorescence, higher = more signal
[6] = biological target: Fibroblast growth factor 2 (Homo sapiens) (UniProt P09038); test: FGF2 binders on small-molecule microarrays, primary screen, biochemical, small-molecule microarray, 635/667 nm fluorescence (AID 1133); settings: small-molecule microarray binding, FGF2, fluorescence 635/667; higher = more signal
[7] = mitochondrial membrane potential change in A549 cells, profiling panel, cell-based, JC-1 fluorescence, basal, 24 h, 100 nL (AID 1138); settings: higher = more signal;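 note: A549 lung adenocarcinoma cells under basal conditions with no added stimulus; test concentration not given here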
[8] = system: Lefty1; test: Lefty1 binders on small-molecule microarrays, primary screen, biochemical, small-molecule microarray, 635/667 nm fluorescence (AID 1139); settings: small-molecule microarray binding, fluorescence 635/667; higher = more signal
[9] = system: wheat germ agglutinin (Triticum aestivum), Alexa647-labelled; test: wheat germ agglutinin binders on compound microarrays, profiling panel, artefact control for SMM control-protein annotation, biochemical, small-molecule microarray, 635/667 nm fluorescence (AID 1140); settings: WGA-A647 binding, 635 nm fluorescence, higher = more signal;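 note: score merges 667 nm feature emission with signal to noise over triplicate slides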
[10] = biological target: Luciferin 4-monooxygenase (Photinus pyralis) (UniProt P08659); test: firefly luciferase enzyme inhibitors, primary screen, biochemical, luminescence, purified enzyme, 2006 set (AID 1141); settings: SteadyGlo luminescence, 30 min, higher = more signal, called active from +8 up or from −8 down;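 note: cell-free assay with purified firefly luciferase at 100 ng per well in PBS; test concentration not given here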
Luciferin 4-monooxygenase (Photinus pyralis), sequence (P08659 whole entry, looked up): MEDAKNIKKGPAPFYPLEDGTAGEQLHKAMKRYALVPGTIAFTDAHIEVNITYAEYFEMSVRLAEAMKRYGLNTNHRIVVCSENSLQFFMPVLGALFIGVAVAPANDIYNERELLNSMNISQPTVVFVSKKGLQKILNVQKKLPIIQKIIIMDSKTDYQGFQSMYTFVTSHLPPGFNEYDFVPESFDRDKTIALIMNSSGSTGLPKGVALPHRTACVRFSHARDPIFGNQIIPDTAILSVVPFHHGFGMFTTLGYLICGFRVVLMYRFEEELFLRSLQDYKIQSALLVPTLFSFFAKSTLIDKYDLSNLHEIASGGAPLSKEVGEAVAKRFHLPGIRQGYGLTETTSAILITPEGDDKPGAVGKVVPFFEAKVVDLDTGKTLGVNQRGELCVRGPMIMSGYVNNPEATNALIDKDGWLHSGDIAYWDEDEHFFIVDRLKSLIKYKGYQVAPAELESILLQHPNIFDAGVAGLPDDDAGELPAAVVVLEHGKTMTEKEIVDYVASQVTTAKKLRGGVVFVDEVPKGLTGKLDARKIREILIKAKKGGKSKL

Focal adhesion kinase 1 (Homo sapiens), sequence (Q05397 whole entry, looked up): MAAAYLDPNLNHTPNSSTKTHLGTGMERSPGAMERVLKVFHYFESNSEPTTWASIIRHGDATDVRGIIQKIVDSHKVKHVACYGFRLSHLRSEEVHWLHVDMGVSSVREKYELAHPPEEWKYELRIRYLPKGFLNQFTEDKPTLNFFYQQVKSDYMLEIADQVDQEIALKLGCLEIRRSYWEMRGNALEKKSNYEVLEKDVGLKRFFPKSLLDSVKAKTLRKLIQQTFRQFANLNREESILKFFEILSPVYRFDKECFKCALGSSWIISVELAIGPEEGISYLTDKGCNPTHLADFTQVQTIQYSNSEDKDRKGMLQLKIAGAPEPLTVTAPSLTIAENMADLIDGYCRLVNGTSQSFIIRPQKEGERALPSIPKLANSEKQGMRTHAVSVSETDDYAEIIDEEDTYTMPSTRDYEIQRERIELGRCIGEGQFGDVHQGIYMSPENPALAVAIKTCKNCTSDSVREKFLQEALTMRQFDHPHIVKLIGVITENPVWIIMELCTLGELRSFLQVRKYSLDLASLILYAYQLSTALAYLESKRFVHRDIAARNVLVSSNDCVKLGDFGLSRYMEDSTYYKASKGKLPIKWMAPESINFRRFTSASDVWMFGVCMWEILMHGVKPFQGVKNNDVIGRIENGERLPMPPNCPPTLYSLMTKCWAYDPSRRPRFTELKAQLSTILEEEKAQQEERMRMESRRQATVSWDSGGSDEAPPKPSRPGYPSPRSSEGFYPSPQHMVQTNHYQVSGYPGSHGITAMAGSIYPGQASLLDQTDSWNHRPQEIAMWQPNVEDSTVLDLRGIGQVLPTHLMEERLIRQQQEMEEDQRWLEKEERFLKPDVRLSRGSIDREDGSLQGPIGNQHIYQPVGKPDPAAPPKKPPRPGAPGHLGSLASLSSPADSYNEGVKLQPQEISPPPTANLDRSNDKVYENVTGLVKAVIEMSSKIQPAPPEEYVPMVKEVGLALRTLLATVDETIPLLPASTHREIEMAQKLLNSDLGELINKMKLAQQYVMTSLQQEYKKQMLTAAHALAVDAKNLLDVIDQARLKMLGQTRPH
Fibroblast growth factor 2 (Homo sapiens), sequence (P09038 whole entry, looked up): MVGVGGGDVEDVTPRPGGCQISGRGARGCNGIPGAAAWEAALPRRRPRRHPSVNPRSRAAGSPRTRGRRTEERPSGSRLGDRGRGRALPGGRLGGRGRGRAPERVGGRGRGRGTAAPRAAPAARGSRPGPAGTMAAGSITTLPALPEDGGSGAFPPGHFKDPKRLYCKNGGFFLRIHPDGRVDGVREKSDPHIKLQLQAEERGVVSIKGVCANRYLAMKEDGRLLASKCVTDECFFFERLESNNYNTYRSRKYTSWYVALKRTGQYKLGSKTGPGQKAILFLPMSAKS
Follistatin (Homo sapiens), sequence (P19883 whole entry, looked up): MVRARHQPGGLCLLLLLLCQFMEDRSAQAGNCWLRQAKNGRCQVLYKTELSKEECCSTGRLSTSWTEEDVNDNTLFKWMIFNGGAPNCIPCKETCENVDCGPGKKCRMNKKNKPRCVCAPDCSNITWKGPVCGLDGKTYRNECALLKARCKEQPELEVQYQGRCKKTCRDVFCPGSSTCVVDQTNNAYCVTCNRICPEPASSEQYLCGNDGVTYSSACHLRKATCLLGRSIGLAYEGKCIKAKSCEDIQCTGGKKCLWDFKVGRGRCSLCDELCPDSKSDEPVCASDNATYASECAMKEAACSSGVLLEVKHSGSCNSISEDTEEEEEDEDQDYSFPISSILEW

SMILES	composite z-score [1]	composite z-score [2]	composite z-score [3]	composite z-score [4]	composite z-score [5]	composite z-score [6]	z-score [7]	composite z-score [8]	composite z-score [9]	z-score [10]
COC(=O)C(CC#Cc1ccc2c(c1)[C@]1(C(=O)N2)[C@H](c2ccccc2OCCO)N2[C@H](c3ccccc3)[C@H](c3ccccc3)OC(=O)[C@H]2[C@@H]1C(=O)O)C(=O)OC	1.94	1.16	0.411	0.765	0.206	0.36	0.621	0.284	0.702	-2.37 (inactive)
NCCCCCNC(=O)[C@H]1C[C@H]2C(=O)N3CCC[C@H]3C(=O)N2[C@H]1c1ccc(O)cc1	0.695	1.15	0.223	0.894	1.34	1.35	-0.373	1.1	0.781	-0.462 (inactive)
C=CC[C@]1(C(=O)N2CCOCC2)N=C(c2ccc(OCCCO)cc2)O[C@H]1c1ccccc1N=[N+]=[N-]	2.08	1.26	0.804	0.979	1.14	0.287	-0.0671	-0.0598	1.37	-10.7 (active)
CC(=O)NCCCC[C@@H]1NC(=O)[C@H]2C[C@@H](C(=O)O)[C@@H](c3ccc(O)cc3)N2C1=O	2.26	1.21	0.626	0.584	1.32	1.67	-0.738	1.45	0.478	-3.39 (inactive)
COC(=O)[C@@]1(Cc2ccc(OC)cc2)[C@H]2c3cc(C(=O)N4CCCC4)n(CCSCCO)c3C[C@H]2CN1C(=O)c1ccccc1	2.01	1.29	0.529	0.787	-0.0598	-0.254	0.572	-0.731	1.39	0.644 (inactive)
C[N+](C)(C)CCCC[C@@H]1NC(=O)[C@@H]2C[C@H](C(=O)NCCCCCCNC(=O)CS)[C@H](c3ccc(O)cc3)N2C1=O	0.271	-0.982	-0.531	-0.33	0.0054	-0.117	-0.122	-0.237	-0.341	0.182 (inactive)
[N-]=[N+]=NCc1ccccc1[C@H]1OC(c2ccc(OCCCO)cc2)=N[C@@]1(Cc1ccccc1)C(=O)N1CCCCC1	0.777	1.23	0.795	1	1.45	1.52	0.779	0.944	0.834	0.486 (inactive)
NC(=O)[C@@H]1[C@H]2C(=O)O[C@H](c3ccccc3)[C@H](c3ccccc3)N2[C@H](c2ccc(O)cc2)[C@@]12C(=O)Nc1ccc(C#CC3=CCCCC3)cc12	1.43	1.18	0.284	0.789	1.02	-0.201	-2.5	0.847	1.03	-0.589 (inactive)
O[C@@H](Cc1ccccc1)[C@@H](/C=C/C1CC1)NCc1cccc(Cl)c1	0.183	-0.431	0.314	-1.7	-1.4	-1.99	-0.164	-0.717	0.204	0.585 (inactive)
O=C1OCCC/C=C\[C@H]2OC34C=CCN(c5ccc6ccccc6c5)C(=O)[C@H]3N(CCCCCO)C(=O)[C@@H]4C12 (stereo not given in full)	-0.268	-1.62	-0.24	-0.582	-0.472	-1.06	-0.168	-0.343	-0.753	0.118 (inactive)
OB1C=CCC(CCc2ccccc2)O1 (stereo not given)	-0.837	-0.692	-0.153	-0.894	0.0417	0.712	1.13	-0.732	-0.477	-1.83 (inactive)
CO[C@H]1O[C@H](CO)[C@@H](OC(=O)Nc2ccccc2)[C@@H]2OC(=O)[C@@H](Cc3ccc4ccccc4c3)C/C=C/C[C@H](Cc3ccc4ccccc4c3)C(=O)O[C@@H]12	0.79	1.2	1.12	0.768	0.935	0.477	0.461	0.698	0.807	-1.97 (inactive)
COC(=O)[C@@]1(Cc2ccccc2)[C@H]2c3cc(C(=O)N4CCCC4)n(Cc4c(CO)[nH]cc(C)c4=O)c3C[C@H]2CN1C(=O)c1ccccc1	1.18	0.93	0.777	0.827	0.518	-0.258	-0.0421	-0.816	1.05	2.49 (inactive)
C#CCNCc1ccccc1	0.3	0.736	-0.101	-0.395	0.065	0.166	0.588	0.0644	-0.219	-0.352 (inactive)
COC(=O)C(CC#Cc1ccc2c(c1)[C@]1(C(=O)N2)[C@H](c2ccc(O)cc2)N2[C@H](c3ccccc3)[C@H](c3ccccc3)OC(=O)[C@H]2[C@@H]1C(=O)N1CCN(c2ncccn2)CC1)C(=O)OC	3.29	1.23	0.809	0.975	0.771	0.208	-0.35	0.162	1.2	-0.078 (inactive)
C=CCN1C(=O)[C@]2(O[C@H](CCO)[C@@H]([Si](C)(C)c3ccc(OC)cc3)[C@@H]2C)c2cc(N(C=O)c3ccccc3)ccc21	0.896	0.823	-0.0453	-0.16	-0.193	-0.129	-1.08	0.148	0.792	-0.914 (inactive)
